Measured values as given in PubChem BioAssay (Tox21).
Values joined by “and” are separate entries in the source; they are usually repeats but may differ in a detail not shown here. Equal values may be shown once. Inconclusive results are not listed. Entries that show only a call come without a potency. Where a structure was tested more than once in an assay, its records may differ in their call. Active and inactive are the calls of the source. Unless noted, calls follow the shape of the dose curve; as a rule, active = well fitted curve in the direction sought with a large enough effect in the repeat runs; inconclusive = weak or mixed curves; inactive = no such curve, though single readings can be large; an effect the other way counts as inactive or inconclusive.

Assays:
[1] = qHTS assay to identify small molecule agonists of the hypoxia (HIF-1) signaling pathway (AID 1224846; active = well fitted activation curve with a large enough effect in the signal ratio in the repeat runs, not every such curve was filed as active; the % refers to the signal ratio)
Summary of the method: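 Beta-lactamase FRET read-out (CCF4-AM substrate) from ME-180 cells carrying an HRE-driven bla reporter, after 17 hrs compound exposure at 37C/5% CO2. Cells were seeded at 2,000 per well in 0.5% dialyzed FBS medium and preincubated 5 hrs.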

[2] = qHTS assay to identify small molecule agonists of H2AX - cell viability counter screen (AID 1224847; calls by dose curve; also: nearly all actives have a fitted effect of over 30% in size; also: potency is read from the fitted curve at half-maximal effect)
Summary of the method: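 Quantitative HTS viability measurement: CHO-K1 wild-type cells in serum (10% FBS) medium, short 3 hr drug exposure at 37C with 0.76% DMSO, CellTiter-Glo luminescent detection.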

[3] = qHTS assay to identify small molecule antagonists of the estrogen related receptor (ERR) signaling pathway from Tox21 library (AID 1224848); also: nearly all actives have a fitted effect of over 50% in size; also: potency is read from the fitted curve at half-maximal effect
Summary of the method: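 First, 2,000 ERR cells per well were plated and held 6 h at 37 C/5% CO2. Next, compounds in DMSO were pinned in and left 18 h at 37 C. Finally, ONE-Glo was added and luminescence read after 30 min at room temperature.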

[4] = qHTS assay to identify small molecule agonists of the estrogen related receptor (ERR) signaling pathway from Tox21 library (AID 1224849; calls by dose curve; also: nearly all actives have a fitted effect of over 15% in size); details: ERR reporter cell line, ONE-Glo luciferase, 18 h; at 92.4 µM (top of the series)
Summary of the method: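 Luminescence readout (ONE-Glo, 30 min RT) after 18 h compound exposure at 37 C of NTP-supplied ERR reporter cells; cells were plated 6 h before compound addition by pin tool.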

[5] = qHTS RealTime-Glo MT Cell Viability Assay in HepG2 cells - 24 hour (AID 1224867); also: nearly all actives have a fitted effect of over 50% in size; also: potency is read from the fitted curve at half-maximal effect
Summary of the method: (§1)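 Luminescence read-out: viable HepG2 cells reduce a prosubstrate to a NanoLuc substrate, giving a signal proportional to live cell number. Reads taken at 0, 8, 16, 24, 32 and 40 h of compound exposure at 37 C.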

[6] = qHTS RealTime-Glo MT Cell Viability Assay in HEK293 cells - 32 hour (AID 1224868); also: nearly all actives have a fitted effect of over 50% in size; also: potency is read from the fitted curve at half-maximal effect
Summary of the method: (§2)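 Nonlytic real-time viability readout: viable cells convert prosubstrate to NanoLuc substrate, giving luminescence proportional to live cell number. HEK293, 600 cells/well, compound added after 5 h, continuous culture at 37 C.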

[7] = A CellTox Green Cytotoxicity Assay to monitor cytotoxicity in HEK293 cells - 40 hour (AID 1224871); also: nearly all actives have a fitted effect of over 45% in size; also: potency is read from the fitted curve at half-maximal effect
Summary of the method: (§3)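 Read-out: fluorescence of a cell-impermeant cyanine dye staining DNA of dead cells, proportional to cytotoxicity. HEK293, 600 cells/well with reagent, compound (23 nL DMSO) added after 5 h; reads at 0, 8, 16, 24, 32, 40 h.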

[8] = qHTS RealTime-Glo MT Cell Viability Assay in HEK293 cells - 16 hour (AID 1224872); also: nearly all actives have a fitted effect of over 50% in size; also: potency is read from the fitted curve at half-maximal effect
Summary of the method: as §2

[9] = qHTS RealTime-Glo MT Cell Viability Assay in HepG2 cells - 8 hour (AID 1224873); also: nearly all actives have a fitted effect of over 55% in size; also: potency is read from the fitted curve at half-maximal effect
Summary of the method: (§4)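 HepG2 cells mixed with RealTime-Glo MT reagents (NanoLuc plus cell-permeant prosubstrate) were seeded at 600 cells/well, incubated 5 h at 37 C/5% CO2, then pinned with compounds in DMSO; nonlytic luminescence tracked viability during 40 h treatment.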

[10] = qHTS RealTime-Glo MT Cell Viability Assay in HEK293 cells - 40 hour (AID 1224874); details: RealTime-Glo luminescence; max response: stronger effect = lower value; also: nearly all actives have a fitted effect of over 50% in size; also: potency is read from the fitted curve at half-maximal effect
Summary of the method: (§5)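 Luminescence readout at each listed time point; HEK293, 600 cells/well, RealTime-Glo MT reagent added with cells; compounds pinned (23 nL in DMSO) after 5 h at 37 C; continuous culture at 37 C.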

[11] = A CellTox Green Cytotoxicity Assay to monitor cytotoxicity in HEK293 cells - 24 hour (AID 1224875); also: nearly all actives have a fitted effect of over 45% in size; also: potency is read from the fitted curve at half-maximal effect
Summary of the method: as §3

[12] = A CellTox Green Cytotoxicity Assay to monitor cytotoxicity in HepG2 cells - 16 hour (AID 1224876); also: nearly all actives have a fitted effect of over 45% in size; also: potency is read from the fitted curve at half-maximal effect
Summary of the method: (§6)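 HepG2, 600 cells/well premixed w/ CellTox Green; 5 h settle, 37 C/5% CO2; pintool cpd add (DMSO); 37 C, 40 h; fluorescence read at 0, 8, 16, 24, 32, 40 h.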

[13] = qHTS RealTime-Glo MT Cell Viability Assay in HepG2 cells - 32 hour (AID 1224877); also: nearly all actives have a fitted effect of over 55% in size; also: potency is read from the fitted curve at half-maximal effect
Summary of the method: as §1

[14] = A CellTox Green Cytotoxicity Assay to monitor cytotoxicity in HepG2 cells - 24 hour (AID 1224878); also: nearly all actives have a fitted effect of over 45% in size; also: potency is read from the fitted curve at half-maximal effect
Summary of the method: as §6

[15] = A CellTox Green Cytotoxicity Assay to monitor cytotoxicity in HepG2 cells - 40 hour (AID 1224879); also: nearly all actives have a fitted effect of over 40% in size; also: potency is read from the fitted curve at half-maximal effect
Summary of the method: as §6

[16] = qHTS RealTime-Glo MT Cell Viability Assay in HEK293 cells - 0 hour (AID 1224880); also: nearly all actives have a fitted effect of over 45% in size; also: potency is read from the fitted curve at half-maximal effect
Summary of the method: as §5

[17] = A CellTox Green Cytotoxicity Assay to monitor cytotoxicity in HEK293 cells - 32 hour (AID 1224881); also: nearly all actives have a fitted effect of over 40% in size; also: potency is read from the fitted curve at half-maximal effect
Summary of the method: as §3

[18] = A CellTox Green Cytotoxicity Assay to monitor cytotoxicity in HEK293 cells - 0 hour (AID 1224869); also: nearly all actives have a fitted effect of over 50% in size
Summary of the method: as §3

[19] = qHTS RealTime-Glo MT Cell Viability Assay in HepG2 cells - 40 hour (AID 1224870); also: nearly all actives have a fitted effect of over 50% in size; also: potency is read from the fitted curve at half-maximal effect
Summary of the method: as §4

## Nc1ccc2ccccc2c1
[1]
  outcome: inactive
[2]
  Potency: inactive
[3]
  Potency: inactive
[4]
  activity change, positive = activation: 30.3% (active)
[5]
  Potency: inactive
[6]
  Potency: inactive
[7]
  Potency: inactive
[8]
  Potency: inactive
[9]
  Potency: inactive
[10]
  max response: 5% (inactive)
[11]
  Potency: inactive
[12]
  Potency: inactive
[13]
  Potency: inactive
[14]
  Potency: inactive
[15]
  Potency: inactive
[16]
  Potency: inactive

## O=[N+]([O-])c1ccc(Nc2ccccc2)cc1
[1]
  outcome: inactive
[2]
  Potency: 80 µM (active)
[4]
  activity change, positive = activation: -30.2% (inactive) and -27.4% (inactive)
[5]
  Potency: inactive
[6]
  Potency: 24.7 µM (active) and 19.5 µM (active)
[7]
  Potency: inactive
[8]
  Potency: 27.8 µM (active)
[9]
  Potency: inactive
[10]
  Potency: 27.8 µM (active) and 21.9 µM (active)
[11]
  Potency: inactive
[12]
  Potency: inactive
[13]
  Potency: inactive
[14]
  Potency: inactive
[15]
  Potency: inactive
[16]
  Potency: inactive

## CCC(=O)Nc1ccc(Cl)c(Cl)c1
[1]
  outcome: inactive
[2]
  Potency: inactive
[5]
  Potency: inactive
[6]
  Potency: 44.5 µM (active)
[7]
  Potency: inactive
[8]
  Potency: 44.5 µM (active)
[9]
  Potency: inactive
[10]
  Potency: 22.3 µM (active) and 43.6 µM (active)
[11]
  Potency: inactive
[12]
  Potency: inactive
[13]
  Potency: inactive
[14]
  Potency: inactive
[15]
  Potency: inactive
[16]
  Potency: inactive
[17]
  Potency: inactive

## CCOP(=S)(OCC)SCSC(C)(C)C
[1]
  outcome: inactive
[2]
  Potency: inactive
[5]
  Potency: inactive
[6]
  Potency: inactive
[18]
  Potency: inactive
[19]
  Potency: inactive
[7]
  Potency: inactive
[8]
  Potency: inactive
[9]
  Potency: inactive
[10]
  max response: 5.63% (inactive) and -1.38% (inactive)
[11]
  Potency: inactive
[12]
  Potency: inactive
[13]
  Potency: inactive
[14]
  Potency: inactive
[15]
  Potency: inactive
[16]
  Potency: inactive

## O=[N+]([O-])c1ccc(Cl)c([N+](=O)[O-])c1
[2]
  Potency: 102 µM (active)
[3]
  Potency: 24.7 µM (active) and 24.3 µM (active)
[4]
  activity change, positive = activation: -81.7% (inactive) and -78.5% (inactive)
[5]
  Potency: 35.2 µM (active) and 17.4 µM (active)
[6]
  Potency: 9.92 µM (active) and 12.3 µM (active)
[18]
  Potency: inactive
[19]
  Potency: 35.2 µM (active) and 17.4 µM (active)
[7]
  Potency: 14 µM (active) and 19.5 µM (active)
[8]
  Potency: 11.1 µM (active) and 12.3 µM (active)
[9]
  Potency: 24.9 µM (active) and 15.5 µM (active)
[10]
  Potency: 9.92 µM (active) and 12.3 µM (active)
[11]
  Potency: 39.5 µM (active)
[12]
  Potency: 39.5 µM (active) and 54.9 µM (active)
[13]
  Potency: 35.2 µM (active) and 17.4 µM (active)
[14]
  Potency: 35.2 µM (active) and 49 µM (active)
[15]
  Potency: 39.5 µM (active) and 24.5 µM (active)
[16]
  Potency: inactive

## O=C1C(Cl)=C(Cl)C(=O)c2ccccc21
[2]
  Potency: 22.6 µM (active) and 14.2 µM (active)
[3]
  Potency: 24.4 µM (active) and inactive
[4]
  activity change, positive = activation: -82.7% (inactive) and -46.9% (inactive)
[5]
  Potency: 24.6 µM (active) and 11 µM (active)
[6]
  Potency: 6.19 µM (active) and 7.76 µM (active)
[18]
  Potency: inactive
[19]
  Potency: 34.8 µM (active) and 17.4 µM (active)
[7]
  Potency: 3.9 µM (active) and 4.9 µM (active)
[8]
  Potency: 6.19 µM (active) and 9.77 µM (active)
[9]
  Potency: 21.9 µM (active) and 6.92 µM (active)
[10]
  Potency: 5.51 µM (active) and 6.92 µM (active)
[11]
  Potency: 3.9 µM (active) and 6.92 µM (active)
[12]
  Potency: 12.3 µM (active) and 4.9 µM (active)
[13]
  Potency: 31 µM (active) and 12.3 µM (active)
[14]
  Potency: 12.3 µM (active) and 3.89 µM (active)
[15]
  Potency: 17.4 µM (active) and 4.36 µM (active)
[16]
  Potency: 5.51 µM (active)
[17]
  Potency: 6.19 µM (active) and 6.17 µM (active)

## Clc1ccccc1-c1nnc(-c2ccccc2Cl)nn1
[1]
  outcome: inactive
[2]
  Potency: 100 µM (active)
[5]
  Potency: inactive
[6]
  Potency: inactive
[19]
  Potency: inactive
[7]
  Potency: inactive
[8]
  Potency: inactive
[9]
  Potency: inactive
[10]
  max response: -1.79% (inactive) and -6.1% (inactive)
[11]
  Potency: inactive
[12]
  Potency: inactive
[13]
  Potency: inactive
[14]
  Potency: inactive
[15]
  Potency: inactive
[16]
  Potency: inactive
[17]
  Potency: inactive

## OCCOCCO
[1]
  outcome: inactive
[2]
  Potency: inactive
[5]
  Potency: inactive
[6]
  Potency: inactive
[7]
  Potency: inactive
[8]
  Potency: inactive
[9]
  Potency: inactive
[10]
  max response: -1.92% (inactive) and 3.49% (inactive)
[11]
  Potency: inactive
[12]
  Potency: inactive
[13]
  Potency: inactive
[14]
  Potency: inactive
[15]
  Potency: inactive
[16]
  Potency: inactive
[17]
  Potency: inactive

## O=NN1CCOCC1
[1]
  outcome: inactive
[2]
  Potency: inactive
[5]
  Potency: inactive
[6]
  Potency: inactive and 2.19 µM (active)
[18]
  Potency: inactive
[7]
  Potency: inactive
[8]
  Potency: inactive and 3.47 µM (active)
[9]
  Potency: inactive
[10]
  Potency: 1.95 µM (active)
  max response: -0.852% (inactive)
[11]
  Potency: inactive
[12]
  Potency: inactive
[13]
  Potency: inactive
[14]
  Potency: inactive
[15]
  Potency: inactive
[16]
  Potency: inactive

## C=CC(Cl)CCl (centres undefined)
[1]
  outcome: inactive
[2]
  Potency: inactive
[5]
  Potency: inactive
[6]
  Potency: inactive
[19]
  Potency: inactive
[7]
  Potency: inactive
[8]
  Potency: inactive
[9]
  Potency: inactive
[10]
  max response: 19.1% (inactive) and 0.374% (inactive)
[11]
  Potency: inactive
[12]
  Potency: inactive
[13]
  Potency: inactive
[14]
  Potency: inactive
[15]
  Potency: inactive
[16]
  Potency: inactive
